# hNpr1 antagonist: antagonists of human natriuretic peptide receptor Npr1; P16066; HEK293 hNpr1 GloSensor cGMP, ANP-stimulated luminescence; Potency, µM (top dose mostly 46.3 µM), for the others: at the top dose activity change, negative = inhibition, actives largely listed as inhibitors; 76,000 compounds, 1.6% hits; AID 1347048; calls by dose curve; note: nearly all actives have a fitted effect of over 60% in size
#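 Compound pre-incubated 30 min at room temperature on GloSensor-loaded HEK293 cells stably carrying hNpr1 and the pGS-40F cGMP biosensor. Stimulation uses hNppA at 0.1 nM final; luminescence is taken at baseline and 20 min post-agonist.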
# HEK cytotox: cytotoxic compounds in HEK 293 cells; HEK 293 viability, ATP luminescence (CellTiter-Glo), 48-72 h; Potency, µM (highest dose often 115 µM), without a hit: at the top dose activity change, negative = cytotoxicity, actives largely listed as inhibitors; 94,000 compounds, 6.6% hits; AID 1345083; note: nearly all actives have a fitted effect of over 60% in size
#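 qHTS cytotoxicity; HEK 293, 250 cells/well; compound pinned; 48 or 72 hr, 37 degree Celsius, 5% CO2, 95% humidity; CellTiter-Glo, 10 min RT; luminescence (ATP).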
# FLuc inh: inhibitors of firefly (Photinus pyralis) luciferase. P08659. purified P. pyralis luciferase, luminescence, biochemical. Potency, µM (doses to about 115 µM), most hits filed as inhibitors. 76,000 compounds, 2.5% hits; note: nearly all actives have a fitted effect of over 65% in size
# Target sequence (P08659 whole entry, looked up): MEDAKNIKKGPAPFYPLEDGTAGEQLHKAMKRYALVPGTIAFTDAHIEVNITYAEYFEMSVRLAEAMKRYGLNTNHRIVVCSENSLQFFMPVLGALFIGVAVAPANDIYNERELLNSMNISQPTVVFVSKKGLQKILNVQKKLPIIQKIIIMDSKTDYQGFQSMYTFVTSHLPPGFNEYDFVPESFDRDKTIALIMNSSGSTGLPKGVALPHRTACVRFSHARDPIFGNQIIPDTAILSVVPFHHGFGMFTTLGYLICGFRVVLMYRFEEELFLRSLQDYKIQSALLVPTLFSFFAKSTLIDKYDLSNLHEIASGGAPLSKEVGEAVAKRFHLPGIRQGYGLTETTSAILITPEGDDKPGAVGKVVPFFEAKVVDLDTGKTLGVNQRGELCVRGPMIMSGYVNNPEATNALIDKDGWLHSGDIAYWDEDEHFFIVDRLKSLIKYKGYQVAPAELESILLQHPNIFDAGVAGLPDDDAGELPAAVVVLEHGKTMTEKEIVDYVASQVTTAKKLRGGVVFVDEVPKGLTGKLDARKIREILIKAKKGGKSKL
#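 Luminescence read by CCD imaging after purified firefly luciferase (10nM final) was added to substrate buffer holding 10uM D-luciferin and 10uM ATP, pH 7.5, pre-dosed with compound.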
# 3T3 cytotox: cytotoxic compounds in NIH 3T3 cells. Potency, µM (series often up to 96.7 µM), without a hit: top-dose activity change, negative = cytotoxicity, actives largely listed as inhibitors. 94,000 compounds, 4.3% hits. NIH 3T3 viability, CellTiter-Glo ATP luminescence, 48-72 h; note: nearly all actives have a fitted effect of over 55% in size
#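 Cytotoxicity is measured as loss of cellular ATP: NIH 3T3 cells (400/well) are exposed to compound for 48 or 72 hr at 37 °C, then CellTiter-Glo luminescence is imaged after 10 min at room temperature.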
# GPT2 inhibitor: GPT2 alanine aminotransferase inhibition; 100,000 compounds, 0.25% hits; Potency, µM (doses to about 57.7 µM), without a hit: top-dose activity change, negative = inhibition, actives largely listed as inhibitors; Recombinant GPT2, coupled pyruvate oxidase/HRP Amplex Red fluorescence; note: nearly all actives have a fitted effect of over 60% in size
#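 Fluorescence read-out: pyruvate from GPT2 turnover coupled to pyruvate oxidase, HRP and Amplex Red (0.2mM ThPP, 0.2U/mL PO and HRP, 50uM Amplex final). Substrates 250uM a-KG, 2mM L-alanine; enzyme 10ng/uL; 30 min RT.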
# * marks the source's active call; other numbers are inactive results; i = inactive; ? = inconclusive; · = not tested or not shown; ! = a repeat was not active; [ ] = dose if it differs, or a comment. Sampled rows, rich in hits. Any-hit rate of the full collection: about 10%. Unless noted, calls come from the whole dose curve; as a rule, active = well fitted curve in the direction sought with a large enough effect; inconclusive = small, poorly fitted or top-dose-only effect, or another doubt; inactive = no such curve, though single readings can be large; an effect the other way counts as inactive or inconclusive. % is set by controls: 0 for no effect and ±100 for the full control effect; potency is the fitted concentration of half-maximal effect.
SMILES,hNpr1 antagonist,HEK cytotox,FLuc inh,3T3 cytotox,GPT2 inhibitor
CCOc1ccc(CN2CCc3nc(N4CCOCC4)[nH]c(=O)c3CC2)cc1OC,-1%,4%,i,4%,i
COc1ccc2c(C)c(C(=O)N3CCOC(c4ccc(F)cc4)C3)oc2c1 (stereo unspecified),-14%,?,i,?,-33%
NCC(c1ccccc1)N1CCOCC1 (stereo unspecified),·,0%[230 µM],·,-1%[174 µM],-5%[88.5 µM]
CCCN1CCN(C(=O)c2ccc(-c3ccc(N4CCCCC4)nc3)cc2)CC1,-15%,?,?,?,i
COCC(=O)N1CCN(C(=O)c2cccnc2)[C@@H](C(=O)N[C@H]2CCCNC2=O)C1,-3%[70.6 µM],-11%[172 µM],i,-18%[174 µM],2%[88.5 µM]
Cc1cccc(N(C)c2ccc3nnc(-c4cc(C#N)ccn4)n3n2)c1,?,?,i,?,5%[88.5 µM]
CN(c1ccc(Cl)c(Cl)c1)C1CNC1,·,112µM*,·,100µM*,2%[88.5 µM]
CC1(C(=O)NCc2ccncc2)CCCc2cnc(NCc3ccccc3)nc21 (stereo unspecified),-2%[70.6 µM],89µM*,i,25µM*,?
CN1C(=O)c2cccn2CC1C(=O)NCc1cccc(C(F)(F)F)c1 (stereo unspecified),3%,-20%,i,-14%,i
CCOCc1nc(C2CCCN(C(=O)c3ccc(F)c(F)c3)C2)no1 (stereo unspecified),8%,2%,i,-4%,4%
C[C@H]1CCCN1C(=O)c1nnc(COc2ccc(C#N)cc2)n1-c1ccccc1,-1%[70.6 µM],-27%[172 µM],i,35µM*,1%[88.5 µM]
COc1cc(=O)n2c(c1C(=O)NCc1ccc(Cl)cc1)CCCC2,2%,48%,i,i,1%
O=C(Nc1ccc(F)cc1)C1CCc2nnc(C3CCN([S+](=O)([O-])c4ccccc4Cl)CC3)n21 (stereo unspecified),·,-28%[172 µM],·,-20%[138 µM],-11%[88.5 µM]
CC1=C[C@@H](CNCc2ccc(F)cc2)[C@H](C(C)C)C[C@H]1Cc1nnc(-c2cncn2C)o1,-4%[70.6 µM],45µM*,i,?,i
CCOC(=O)[C@H]1C[C@]2(CCCCN(CCOC)C2=O)N(C(=O)c2ccno2)[C@H]1c1ccco1,·,?,·,-21%,·
O=c1cc2c(nn1Cc1cccc(Br)c1)CCCCC2,1%,?,32µM*,?,?
COCCNC(=O)c1nc(-c2c(C)cccc2C)c2ccccn12,-1%[70.6 µM],35µM*,i,?,-5%[88.5 µM]
COc1ccc(Nc2ccnc(N3CCN(C(=O)c4ccc(OC)cc4)CC3)n2)cc1,·,25µM*,·,25µM*,-6%
CC(C)Cn1c(CNC(=O)OC(C)(C)C)nc2cccnc21,5%[70.6 µM],?,i,45µM*!,2%
Cc1c(C(C)NC(=O)C(=O)c2ccco2)cnn1-c1cccc2ccccc12 (stereo unspecified),-8%,45µM*,i,?,3%
Cc1ccccc1C(=O)NC1CCN(Cc2cccc(-c3ccc(F)c(F)c3)c2)CC1,·,50µM*,·,?,-18%
COCC(=O)N1CCC2(CC1)OC(=O)N(CCOc1ccccc1)C2(C)c1cccnc1 (stereo unspecified),3%[70.6 µM],-9%[172 µM],i,50µM*,-2%[88.5 µM]
CC#CCn1cc2c3c(cccc31)[C@H](CC(C)C)N[C@H](C(=O)NCCOC)C2,-11%[70.6 µM],?,i,?,?
COc1cccc([S+](=O)([O-])N2CCn3c(nnc3C3CCCNC3)C2)c1 (stereo unspecified),17%,-29%,i,-10%,i
COc1ccc(-c2cc(N3CCCC(NC(=O)c4ccc(C(F)(F)F)cc4)C3)n[nH]2)cc1 (stereo unspecified),-25%,?,i,45µM*,i
O=C([C@@H]1C[C@H](c2ccc(F)cc2)N(Cc2ccccc2Cl)C1)N1CCOCC1,-5%[70.6 µM],?,i,89µM*,-23%[88.5 µM]
